# Assay outcomes as filed in PubChem BioAssay.
# An excerpt weighted towards active compounds, which were near 3.4% of everything screened.
# MITF inh = MITF inhibitors, primary screen, biochemical, AlphaScreen, human; AlphaScreen MITF homodimerization, bead proximity signal; 650,000 compounds, 0.91% hits; inhibition, % at 2.6 µM; in the data active = inhibition above about 50%;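 note: 0% = vehicle wells with protein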
# FBW7 activator = FBW7 E3 ligase activators, primary screen, biochemical, AlphaScreen, human; F-box/WD repeat-containing protein 7 (Homo sapiens), Q969H0; normalized activity (activation), % at 26.1 µM; 650,000 compounds, 0.13% hits; AID 1259310, 2017; AlphaScreen FBW7–phospho-cyclin E peptide binding, activator screen; in the data active = normalized activity above about 1.9%;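 note: purified mutant Fbw7 with reduced substrate affinity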
# GPR151 ag = activators of human GPR151, primary screen, cell-based, PathHunter beta-arrestin, luminescence | PathHunter beta-arrestin GPR151 cells | activation, % at 11.2 µM | 650,000 compounds, 1% hits | AID 1508602, 2020; in the data active = activation above about 4.9%;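 note: 0% = median of compound wells and 100% = cells with positive control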
# Target sequence (Q8TDV0 whole entry, looked up): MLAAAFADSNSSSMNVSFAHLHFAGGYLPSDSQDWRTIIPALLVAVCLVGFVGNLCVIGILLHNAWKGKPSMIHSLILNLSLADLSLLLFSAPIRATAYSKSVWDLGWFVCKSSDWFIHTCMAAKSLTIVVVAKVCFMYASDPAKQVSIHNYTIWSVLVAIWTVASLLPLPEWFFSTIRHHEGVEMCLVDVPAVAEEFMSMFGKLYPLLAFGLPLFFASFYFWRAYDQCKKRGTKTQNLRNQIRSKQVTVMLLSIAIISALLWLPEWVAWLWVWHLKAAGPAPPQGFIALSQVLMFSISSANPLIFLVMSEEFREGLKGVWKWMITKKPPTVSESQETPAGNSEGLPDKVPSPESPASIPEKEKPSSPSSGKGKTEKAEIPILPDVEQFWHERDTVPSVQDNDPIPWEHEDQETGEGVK
# TEAD-YAP inh = TEAD-YAP interaction inhibition, primary screen, TEAD-YAP interaction inhibitor project, luminescence, HEK-TIYL cells | TEAD-Gal4/YAP UAS-luciferase luminescence | inhibition, % at 9.12 µM | 640,000 compounds, 1.4% hits | AID 1259422, 2018; in the data active = inhibition above about 32%;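 note: 0% = median of test compound wells and 100% = reference inhibitor wells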
# GPR151 conf act = GPR151 activators, triplicate retest, confirmation, cell-based, PathHunter beta-arrestin, luminescence; shares compounds with GPR151 ag; GPR151 PathHunter beta-arrestin cells, 90 min; % of EA-reagent control over plate median; activation, % at 11.2 µM; 6,700 tested, under 10 active;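 active = mean percent activation across replicates above the confirmation screen cutoff of 4.91%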
# GPR119 ag = GPR119 activators in beta-arrestin cells, counter-screen for GPR151 activator project, cell-based, PathHunter beta-arrestin, luminescence, triplicate; activation, % at 11.2 µM; shares compounds with GPR151 ag; 6,700 compounds, 0.3% hits; 90 min; 0 = compound-well median, 100 = enzyme-acceptor control;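 active = mean percent activation in the counterscreen above 29.09%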;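 note: counterscreen on off-target GPR119 to flag nonselective hits from the GPR151 activator screen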
# Starred values were filed as active, the others as inactive; · = not tested or not shown.
SMILES,MITF inh,FBW7 activator,GPR151 ag,TEAD-YAP inh,GPR151 conf act,GPR119 ag
CC(C)CCN1C(=O)CCc2cc(NC(=O)c3ccc4c(c3)OCO4)ccc21,1.6,0.0,5.3*,-14.5,-1.2,0.0
CCc1cc(C(=O)Cc2ccc3c(c2)OCCCO3)c(O)cc1OC,-6.2,0.0,5.2*,-3.2,-1.7,-15.1
CCN1CCN(C(=O)CS(=O)Cc2nc(-c3cccc(C)c3)oc2C)CC1 (centres undefined),14.4,0.3,0.2,12.4,·,·
Cc1cc(C)n2nc(C(=O)Nc3ccc4nc(C)sc4c3)nc2n1,-4.6,-0.2,-0.5,-6.6,·,·
COc1ccc(C(=O)Nc2cccnc2)cc1OC,-2.1,0.1,-0.9,-17.9,·,·
COCCNCCOc1ccc(C)cc1Cl,33.8,0.2,1.3,-1.5,·,·
CCN(CC)C(=O)c1sc(NC(=S)NCc2ccco2)c(C(=O)OC)c1C,4.0,-0.2,11.3*,10.0,-0.1,2.7
CC(=O)c1cccc(NC(=O)C(C)NS(=O)(=O)c2ccc(F)cc2)c1 (centres undefined),-4.4,0.0,6.3*,-7.0,0.8,5.2
COc1ccc(Cn2c(=O)[nH]c3c(C(N)=O)nc(-c4ccc(C)c(C)c4)nc32)cc1,1.1,0.6,5.0*,-11.2,0.8,7.5
Cc1cc(NCCOc2ccccc2)nc(N2CCN(Cc3ccc4c(c3)OCO4)CC2)n1,6.2,-0.4,6.0*,8.1,1.5,3.1
CN(Cc1ccccc1)C(=O)c1cc(-c2ccc(F)cc2)no1,-1.8,0.0,-1.4,-14.4,·,·
COCCn1nnnc1C(c1cc2cc3c(cc2[nH]c1=O)OCO3)N1CCC(O)CC1 (centres undefined),2.6,-0.1,-0.7,8.5,·,·
CCC(O)CNC(=O)c1cccc(OC2CCN(S(=O)(=O)N(C)C)CC2)c1 (centres undefined),9.5,0.3,-0.1,1.7,·,·
C=CCN(CC=C)c1nncc(-c2ccc(Cl)cc2)n1,6.3,0.2,-0.6,7.9,·,·
O=C(Nc1ncc(C(O)(C(F)(F)F)C(F)(F)F)s1)c1ccccc1Cl,0.3,0.0,6.6*,-44.1,2.4,2.8
CCCCOc1ccc(S(=O)(=O)Nc2ccc(OCC)cc2)cc1,9.7,0.4,1.7,12.2,·,·
COc1ccc(C(=O)Nc2nc3c(s2)CN(Cc2ccccc2)CC3)cc1OC,3.2,0.0,1.8,1.1,·,·
O=C(Nc1ccc(S(=O)(=O)NCCc2ccccc2)cc1)c1ccccc1F,-5.9,0.1,0.6,2.2,·,·
Brc1ccc(Nc2cccnc2)nc1,-2.1,-0.1,10.8*,0.3,1.3,4.3
CC(=O)NC(c1ccco1)c1cc(Cl)c2cccnc2c1O (centres undefined),75.9*,-0.4,15.1*,31.6,-0.3,-7.6
Brc1cncc(-c2cc(NCCCn3ccnc3)nc(-c3ccccc3)n2)c1,-1.7,0.0,3.1,7.0,·,·
CCSC1=C(C#N)C(c2ccccc2Cl)C(C(=O)Nc2ccccc2C)=C(C)N1 (centres undefined),5.3,0.1,0.2,-3.5,·,·
CCC(=O)N1CCC[C@@H]2CN(C(=O)/C=C/c3cccs3)CC[C@H]21,-1.8,0.1,5.6*,-17.3,0.4,-2.4
CCc1n[nH]c(=S)n1/N=C/c1ccc(F)cc1,4.4,0.2,-0.5,-9.3,·,·
COc1ccccc1NC(=O)COc1ccc(C(=O)O)cc1,15.4,0.0,7.9*,2.3,-0.2,0.1
SMILES,MITF inh,FBW7 activator,GPR151 ag,TEAD-YAP inh,GPR151 conf act,GPR119 ag
COc1ccc(Nc2nc(-c3c[nH]c4ccccc34)cs2)cc1,15.6,-0.1,5.4*,-14.6,0.0,-3.1
COc1ccc(C(=O)NC2CC2)cc1OC1CCN(C2Cc3ccccc3C2)CC1,3.6,-0.1,11.3*,-22.9,-0.3,-0.9
Oc1ccc(Cl)cc1/C=N/Nc1nnc2c(n1)[nH]c1ccccc12,3.4,0.0,1.4,-9.5,·,·
Cc1cc(C)c(S(=O)(=O)Nc2ccc(F)cc2)cc1C,10.3,0.3,0.0,-1.1,·,·
COC(=O)c1ccc(NC(=O)CCCC(=O)OCC(Cl)=C(Cl)Cl)cc1,-7.2,-0.3,-0.2,-6.2,·,·
O=C(c1ccc([N+](=O)[O-])cc1)N1CCCc2ccccc21,12.3,-0.1,-0.7,-10.3,·,·
N/N=C(\Cc1ccc2ccccc2n1)c1ccccc1,7.5,0.1,0.9,-53.3,·,·
COc1ccc(OC)c(-n2nnc(-c3nc(-c4ccccc4F)no3)c2N)c1,-0.9,-0.1,-0.1,-38.5,·,·
c1cncc(CNc2nc(NCCN3CCOCC3)c3ncn(-c4ccsc4)c3n2)c1,-10.3,-0.1,-0.5,-1.5,·,·
N#Cc1ccccc1CSc1ncnc2sccc12,4.5,0.2,5.1*,1.4,1.4,11.1
O=C(N/N=C/c1ccc(O)cc1O)c1cccc(S(=O)(=O)Nc2ccc(Cl)cc2)c1,1.4,-0.5,0.5,-4.7,·,·
O=C(NCc1ccc(F)cc1)C(=O)Nc1cccc(Cl)c1,-3.3,0.1,5.1*,-6.3,2.7,-0.4
O=C(c1c(F)cccc1Cl)N(c1ccc(F)cc1)C1C=CS(=O)(=O)C1 (centres undefined),1.0,0.0,7.2*,5.4,-0.1,6.2
COc1cc(Nc2nc(Nc3ccncc3)nc3c2ncn3C2CCCCC2)cc(OC)c1OC,2.8,-0.2,6.1*,4.9,-0.1,0.1
CS(=O)(=O)N(CC(=O)N1CCN(c2ccccc2)CC1)Cc1ccc(Cl)cc1,-2.3,0.5,5.0*,-1.0,-0.2,-1.5
O=C(N/N=C/c1ccc([N+](=O)[O-])cc1)c1ccc(Br)cc1,3.5,-0.2,7.8*,-5.4,0.9,-2.0
O=C(NC(=S)NCc1ccccc1)c1ccccc1F,-10.1,0.3,7.0*,0.1,0.5,0.4
CC(C)N(CCC#N)S(=O)(=O)c1cccc2nsnc12,-4.0,0.0,-1.0,7.4,·,·
C/C(=C/c1ccccc1)C(=O)NCc1ccc2c(c1)OCO2,0.9,-0.2,2.7,0.3,·,·
COc1cc(CNC2CCCC2)cc(OC)c1,27.1,0.1,-0.7,5.7,·,·
CCOC(=O)C(C#N)C(=O)c1ccc(N2C(=O)CCC2=O)cc1 (centres undefined),9.2,0.9,6.6*,14.2,-1.2,-9.8
CC(SCc1ccccc1)C(=O)NCc1cccnc1 (centres undefined),5.4,0.0,8.0*,-5.4,-0.9,-8.6
